The assay has as its system Plasmodium falciparum. The assay is described as follows: Plasmodium falciparum sporozoite viability assay. Format: functional, organism-based. Also noted: scale not given: in the data most compounds retested in dose-response had high values.

“And” between values parts separate entries of the source, which are not always exact repeats. Equal entries are not always repeated. The campaign covered roughly 34,000 compounds. About 290 (0.85%) showed an effect of 50% or more. Only a selection was taken, and strong results are over-represented in it overall.

Take `CC(C)c1nc(CN2CCN(Cc3ccccn3)CC2)cs1`: the “Percent Effect” value is reported as 0%.

On to `CCN1CC[C@@H]2OC[C@H](C(=O)NCc3cccs3)C[C@@H]2C1`, for which the “Percent Effect” value was determined as 18.4%.

For the compound `CC(C)(CO)NCc1ccc(OCc2ccc3c(c2)OCCO3)cc1.Cl`, under “10 mM as filed; unlikely as a test dose”, the “Percent Effect” value was 25.27% and 55.16%.

As for `CN(C)c1ncc(-c2cncnc2)c(C2CNCCO2)n1.Cl` (centres undefined), the “Percent Effect” value is -2.536%.

With `CCOc1cc(/C=C/c2ncc(C(=O)O)s2)cc(Br)c1OC`, the “Percent Effect” value was 6.645%.

`O=C(COc1coc(CN2CCOCC2)cc1=O)c1ccc(Cl)cc1`: the “Percent Effect” value was found to be -1.015%.

On to `Cc1ccc(-c2nc(CN3CCc4cnc(C)nc4C3)no2)cc1`, for which the “Percent Effect” value was determined as 16.875%.

Take `CN(C)CC(=O)N1CCC2(CC1)COc1ccccc1S(=O)(=O)N(C)C2`: the “Percent Effect” value is listed as -1.316%.

On to `CC(C)Oc1ccc(CNC(=O)NCC(C)(C)C(N)=O)cc1F`, for which the “Percent Effect” value was -18.14%.

As for `O=C(CCOc1ccccc1F)N1CCC(O)CC1`, the “Percent Effect” value (10 mM as filed; unlikely as a test dose) is -2.056% and -15.58% and -4.248%.

With `CC(C)(C)n1ncc2c1CCCC2NCc1ccc2ncccc2c1` (centres undefined), the “Percent Effect” value (10 mM as filed; unlikely as a test dose) is 67.83% and 75.52%.

Regarding `CN1CCC(c2n[nH]cc2-c2ccnc(N)c2)C1` (centres undefined), the “Percent Effect” value came out at 2.531%.

Turning to `COCCOc1ccc(S(=O)(=O)Nc2cccc(O)c2F)cc1C`, the “Percent Effect” value (10 mM as filed; unlikely as a test dose) is 65.91% and 54.13%.

Consider `O=C(Cc1ccc(F)cc1)NCCNc1cc(N2CCCC2)cnn1`, for which the “Percent Effect” value (10 mM as filed; unlikely as a test dose) is 2.363% and 4.651%.

Turning to `Cc1nn(C)cc1-c1cc(C(=O)NCC(C)(C)c2cccc(F)c2)n[nH]1`, the “Percent Effect” value was -0.9712%.

For `CC(C)N1CCN(C)CC(Cc2cc(N(C)C)ncn2)C1` (centres undefined), the “Percent Effect” value was 2.091%.

As for `CCn1c(C)nc2cc(NC(=O)C3CN(C(C)=O)C3)ccc21`, the “Percent Effect” value is -0.5895%.

Take `COc1ccccc1CN1CCC2(CCC(C(=O)N(C)C)O2)CC1` (centres undefined): the “Percent Effect” value is recorded as 9.72%.

As to `CC(=O)N1Cc2ccccc2C[C@H]1C(=O)Nc1ccccn1`, where the note is “10 mM as filed; unlikely as a test dose”, the “Percent Effect” value was 80.79% and 67.33%.

As to `COCCC(=O)N1CCCN(Cc2nccn2C(C)C)CC1`, the “Percent Effect” value is reported as 9.219%.

On to `O=C1NC(=O)c2c3c(nc(O)c21)CCCC3`, for which, where the note is “10 mM as filed; unlikely as a test dose”, the “Percent Effect” value was -19.04% and -16.96% and 3.732%.

For the compound `Cc1cc(C)nc(C2CCN(C(=O)c3cnc(N(C)C)nc3)C2)n1` (centres undefined), the “Percent Effect” value is -0.8427%.

Regarding `Cc1cc(CN2CCOC(Cn3nc(C)cc3C)C2)on1` (centres undefined), the “Percent Effect” value is given as 2.612%.

With `CC(C)COCC1CN(Cc2ccco2)Cc2ncn(C)c21` (centres undefined), the “Percent Effect” value is on record as 12.26%.

As for `CC(NC(=O)NCCCc1n[nH]c(N)c1C#N)c1ccccc1F` (centres undefined), the “Percent Effect” value is 14.69%.

Take `OC1CCCOC12CCN(CCCOc1ccccc1F)CC2` (centres undefined): the “Percent Effect” value is recorded as 2.153%.

`CN(C)c1nc2c(c(=O)[nH]1)Cc1ccccc1OC2`: under “10 mM as filed; unlikely as a test dose”, the “Percent Effect” value was 9.66% and 16.82%.

Consider `CCc1nc(CN2CCN(CC(O)c3ccccc3)CC2)no1` (centres undefined), for which the “Percent Effect” value (10 mM as filed; unlikely as a test dose) was 4.576% and 5.713% and -3.353%.

Take `CNc1nc(N2C[C@H](NC(=O)CCOC)[C@@H](C3CC3)C2)nc2c1CCC2`: the “Percent Effect” value (10 mM as filed; unlikely as a test dose) is -17.73% and -19.53%.

Regarding `CC(C)c1n[nH]c(C2CN(C(=O)c3cn4ccccc4n3)CCO2)n1` (centres undefined), the “Percent Effect” value is -4.937%.

With `Cc1cc(C(=O)O)cc(S(=O)(=O)Nc2ccc3c(c2)OCCO3)c1C`, the “Percent Effect” value (10 mM as filed; unlikely as a test dose) is 24.31% and 12.71% and 29.08%.

In the case of `CCN1CCC(CNC(=O)Nc2cc(C)on2)C1` (centres undefined), the “Percent Effect” value stood at 13.21%.

As to `CC(C)c1noc(C(C)Nc2nccc(CCC(F)(F)F)n2)n1` (centres undefined), the “Percent Effect” value (10 mM as filed; unlikely as a test dose) was 1.671% and -0.3266%.

On to `COc1ccc(-c2cnc(N(C)C)nc2C2CN(C(C)=O)CCO2)cc1` (centres undefined), for which the “Percent Effect” value is given as 14.8%.

With `COc1ccc2cc(C(=O)N3CCCC(n4ccnc4C)C3)[nH]c2c1` (centres undefined), the “Percent Effect” value worked out at -4.765%.

Consider `Cl.c1ccc(-c2ccc(C3CNCCO3)nc2)cc1` (centres undefined), for which the “Percent Effect” value (10 mM as filed; unlikely as a test dose) is 93.99% and 69.13% and 81.53%.

Turning to `CC(NCC(=O)NCC(=O)Nc1ccc(F)cc1)c1cccs1` (centres undefined), the “Percent Effect” value is 0.1791%.

For `OCC1CCCN1c1cc(NCc2ccccn2)ncn1` (centres undefined), the “Percent Effect” value (10 mM as filed; unlikely as a test dose) was -21.68% and -23.27%.

Consider `O=C(c1ccc[nH]1)N1C[C@H]2CN(Cc3cccc(F)c3)C(=O)[C@H]2C1`, for which the “Percent Effect” value is listed as 12.11%.

As to `CN1CCCC1c1ccnc(-c2ccccc2)n1` (centres undefined), the “Percent Effect” value is on record as 8.44%.

On to `Cc1[nH]/c(=N\C(=O)c2csc(NCC(C)C)n2)sc1C`, for which the “Percent Effect” value (10 mM as filed; unlikely as a test dose) was 72.35% and 45.27% and 35.24%.

For `CN1C(=O)[C@H]2CC[C@@H]1CN(Cc1cccc(OCc3ccccn3)c1)C2`, the “Percent Effect” value (10 mM as filed; unlikely as a test dose) is -14.17% and -8.272%.

On to `COc1cccc(-c2ncc(CN3C[C@@H]4CC[C@H](C3)N(C)C4=O)s2)c1`, for which, for the setting “10 mM as filed; unlikely as a test dose”, the “Percent Effect” value was 84.86% and 76.95%.

For `CN(CC(=O)NCc1ccco1)Cc1nc2c(s1)CCCC2`, where the note is “10 mM as filed; unlikely as a test dose”, the “Percent Effect” value was 18.7% and 19.42%.

For `C(=C\c1ccc(CN2CCCC2)cn1)/c1ccccc1`, the “Percent Effect” value (10 mM as filed; unlikely as a test dose) is 78.68% and 64.66%.

Regarding `Cn1cnc2c1CCN(CCOc1ccc(C#N)cc1)C2`, the “Percent Effect” value came to 2.022%.

In the case of `Cc1ccnn1-c1ccc(C(=O)N2CCCC(n3ccnc3)C2)cc1` (centres undefined), the “Percent Effect” value is given as 2.837%.

As to `Cc1nn(C)cc1CN1CCC(c2ncc(Cl)cc2S(C)(=O)=O)CC1`, the “Percent Effect” value is listed as 3.927%.

As to `c1coc(-c2noc(CN3CCc4c(ncn4C4CC4)C3)n2)c1`, the “Percent Effect” value (10 mM as filed; unlikely as a test dose) is 9.104% and 3.38%.

Values taken from ChEMBL document CHEMBL3988442, “University of Dundee, Small-Polar-MMV Screening Library” (2021).
